For ten molecules, composite z-score and z-score results are on record in PubChem BioAssay.

SMILES strings stand for the structures. Active and inactive are the calls of the source. Unless noted, no rule for the calls is given here.

For test [1], the system named is Wnt5a (protein binding on small-molecule microarray). Kind of test: small molecules binding Wnt5a protein – biophysical, small-molecule microarray, 635/667 nm fluorescence, primary screen (AID 1142).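 Also: fluorescence read at 667 nm with signal to noise per printed feature.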 The settings on record: 635 nm fluorescence, higher = more signal.
Test [2] can be described thus: ATP-based viability of Huh7 replicon cells – cell-based, CellTiter-Glo luminescence, basal, 48 h, cytotoxicity control for HCV replication inhibitor project, primary screen (AID 1143).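 Also: Huh7 hepatoma cells carrying a hepatitis C replication reporter with no stimulus; test concentration not given here.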 The settings on record: higher = more signal, called active from +8 up or from −8 down.
Test [3] is described as follows: Pseudomonas biofilm growth suppression – PAO1 strain, BacTiter-Glo luminescence, LB-PBS, primary screen (AID 1144). As to conditions: P. aeruginosa PAO1 biofilm, 12 h, higher = more signal.
A short description of test [4]: basal CRE-LacZ reporter activity in PC12 – cell-based, unstimulated, primary screen (AID 1145). As to conditions: no forskolin, luminescence, 4.5 h, higher = more signal, called active from +8 up or from −8 down.
A short description of test [5]: forskolin-driven CRE-LacZ activity in PC12 – cell-based, CRE-LacZ reporter, forskolin-stimulated, primary screen (AID 1146).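 Also: PC12 cells with 6xCRE LacZ reporter stimulated by forskolin 10 µM; beta-galactosidase reporter signal reflecting CREB driven transcription.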 The settings on record: luminescence, 4.5 h, higher = more signal, called active from +8 up or from −8 down.
The target in test [6] is Streptavidin (Streptomyces avidinii) (UniProt P22629). In words: compounds binding control protein streptavidin – biophysical, small-molecule microarray, 635/667 nm fluorescence, artefact control for SMM compound annotation, primary screen (AID 1147).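 Also: signal reflects streptavidin binding to arrayed compounds as a control protein.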 As to conditions: higher = more signal.
Streptavidin (Streptomyces avidinii), sequence (P22629 whole entry, looked up): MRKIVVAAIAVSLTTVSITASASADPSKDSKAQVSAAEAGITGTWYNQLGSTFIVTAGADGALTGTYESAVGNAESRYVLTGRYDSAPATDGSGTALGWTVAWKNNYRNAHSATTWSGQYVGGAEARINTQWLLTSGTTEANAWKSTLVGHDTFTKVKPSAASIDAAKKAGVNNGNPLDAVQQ
A short description of test [7]: probe aInhba binding on compound microarray – biochemical, small-molecule microarray, 635/667 nm fluorescence, primary screen (AID 1148).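 Also: score merges 667nm spot fluorescence with signal-to-noise for antibody binding to printed compounds.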 The settings on record: higher = more signal.
The target of test [8] is Torsin-1A (Homo sapiens) (UniProt O14656). Kind of test: TOR1A wild-type binding on microarray – cell lysate, small-molecule microarray, lysate, 635/667 nm, primary screen (AID 1149). As to conditions: COS7 hTOR1A-WT lysate, 635 nm fluorescence, higher = more signal.
Torsin-1A (Homo sapiens), sequence (O14656 whole entry, looked up): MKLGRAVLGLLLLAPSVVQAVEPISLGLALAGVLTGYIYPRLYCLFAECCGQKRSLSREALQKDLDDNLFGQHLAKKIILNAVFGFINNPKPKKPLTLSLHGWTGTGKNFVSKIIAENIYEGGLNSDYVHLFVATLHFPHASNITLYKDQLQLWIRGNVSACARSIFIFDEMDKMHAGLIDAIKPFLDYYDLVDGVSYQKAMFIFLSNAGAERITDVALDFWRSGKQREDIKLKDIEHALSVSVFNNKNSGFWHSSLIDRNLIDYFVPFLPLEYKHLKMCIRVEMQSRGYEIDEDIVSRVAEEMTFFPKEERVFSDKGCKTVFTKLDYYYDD
Test [9] has the same target. Kind of test: torsin A mutant lysate binding on microarrays – cell lysate, small-molecule microarray, COS7 lysate, 635/667 nm fluorescence, primary screen (AID 1150).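 Also: score pools 667 nm emission and signal to noise measuring lysate protein binding.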 As to conditions: COS7 hTOR1A mutant lysate, 635 nm fluorescence, higher = more signal.
Test [10] concerns Sonic hedgehog protein (Shh). In words: Sonic hedgehog microarray binding compounds – biochemical, small-molecule microarray, 635/667 nm fluorescence, primary screen (AID 1151).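 Also: Shh protein binding to compounds spotted on small-molecule microarray slides; score combines spot fluorescence intensity with signal-to-noise across triplicate slides.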 The settings on record: 635 nm fluorescence, higher = more signal.

Turning to `O=C1OCCC/C=C\[C@H]2OC34C=CCN(Cc5ccccc5)C(=O)[C@H]3N(CCCCCCO)C(=O)[C@@H]4C12` (stereo not given in full), the composite z-score in [1] is -0.489; in test [6], -0.821; in test [7] it was -0.147; in [8] it was -0.309; in test [9], 1.9; in test [10], -0.693. The z-score in test [2] is 0.233 (inactive); in test [3], -1.14 (inactive); in test [4] it was 1.01 (inactive); in test [5], 0.0851 (inactive).

On to `O=C1c2ccccc2[C@](Cc2ccccc2I)(C(=O)NC2CC2)[C@H](c2ccc(CO)cc2)N1Cc1ccccc1`, for which the composite z-score in test [1] was 0.384; in test [6], -0.248; in test [7] it was 0.0633; in test [8] it was 0.189; in test [9], 0.7; in test [10] it was 0.192. For the same molecule, the z-score in test [2] is -2.11 (inactive); in test [3], -1.02 (inactive); in test [4], -0.179 (inactive); in test [5] it was 0.0053 (inactive).

Regarding `O=C(O)[C@@]1(CCS(=O)(=O)c2ccccc2)COC(c2ccc(OCCCO)cc2)=N1`, the composite z-score was -0.142 in test [1]; -0.439 in test [6]; -0.108 in [7]; -0.792 in test [8]; 0.333 in test [9]; -1.03 in test [10]. Moreover, the z-score was 0.122 (inactive) in [2], 1.98 (inactive) in test [3], -0.389 (inactive) in test [4] and -0.298 (inactive) in test [5].

In the case of `CC(C)(C)OC(=O)CC[C@@]1(C(N)=O)N=C(c2ccc(OCCCO)cc2)O[C@@H]1c1ccccc1`, the composite z-score in test [1] was 0.22; in test [6], 0.818; in test [7] it was -0.0533; in test [8], 0.361; in test [9] it was 1.42; in test [10], -0.954. Further, the z-score was -0.0043 (inactive) in test [2], -0.256 (inactive) in [3], 1.5 (inactive) in test [4] and -1.12 (inactive) in test [5].

As to `COCCOC(=O)N1C(=O)[C@@]2(c3ccccc31)[C@H](c1ccccc1OCCO)N1[C@H](c3ccccc3)[C@H](c3ccccc3)OC(=O)[C@H]1[C@@H]2C(=O)Nc1nc2ccccc2s1`, the composite z-score in test [1] worked out at 0.212; in test [6], 1.14; in test [7] it was 0.113; in test [8], 0.421; in test [9], 1.25; in test [10], 1.81. Further, the z-score in test [2] is -3.78 (inactive); in test [3], -0.868 (inactive); in test [4] it was -0.0566 (inactive); in [5], 2.86 (inactive).

For the molecule `COC(=O)[C@@]1(Cc2ccc(OC)cc2)[C@H]2c3cc(C(=O)N4CCCC4)n(Cc4ccc(OC)c(OC)c4)c3C[C@H]2CN1C(=O)c1ccccc1`, the composite z-score in test [1] came to 0.753; in test [6], 2.03; in [7], 0.955; in [8], 0.201; in test [9], 0.695; in [10] it was 0.464. For the same molecule, the z-score in test [2] was -2.2 (inactive); in test [3], -0.139 (inactive); in [4], 0.959 (inactive); in test [5], -0.265 (inactive).

Turning to `O=C1O[C@H](c2ccccc2)[C@H](c2ccccc2)N2[C@H]1[C@@H](C(=O)N1CCN(c3ncccn3)CC1)[C@]1(C(=O)Nc3ccc(C#CC4=CCCCC4)cc31)[C@H]2c1ccc(O)cc1`, the composite z-score is -0.019 in test [1]; 1.08 in [6]; -0.0448 in [7]; 0.268 in [8]; 0.839 in test [9]; 1.13 in test [10]. Further, the z-score in [2] was -2.01 (inactive); in [3], -0.134 (inactive); in [4] it was 0.155 (inactive); in test [5], -0.196 (inactive).

As to `[N-]=[N+]=NCc1ccccc1[C@@H]1OC(c2ccc(OCCCO)cc2)=N[C@]1(CCS(=O)(=O)c1ccccc1)C(=O)NCc1ccccc1`, the composite z-score in test [1] came to 0.88; in test [6], 1.09; in [7], 1.09; in test [8], 0.248; in test [9] it was 0.467; in [10] it was 1.4. Also, the z-score in test [2] was -1.86 (inactive); in test [3], 0.0656 (inactive); in test [4], 0.614 (inactive); in [5] it was -1.66 (inactive).

On to `COc1ccc(C(O)C2C=CC3C(=O)N(c4ccccc4)C(=O)C3N2Nc2ccccc2F)cc1OCc1ccccc1` (stereo not given), for which the composite z-score in [1] was 0.353; in test [6], 1.47; in test [7] it was 1.14; in test [8] it was 0.281; in test [9], 0.671; in [10] it was -0.876. For the same molecule, the z-score in test [2] is 0.0131 (inactive); in test [3], -0.547 (inactive); in test [4] it was -0.143 (inactive); in [5], -0.269 (inactive).

`CN1C(=O)C2C=CC(C(O)c3ccc(-c4ccccc4)s3)N(N(c3ccccc3)c3ccccc3)C2C1=O` (stereo not given): the composite z-score in test [1] was 0.123; in test [6] it was 1.14; in test [7], 0.12; in test [8], 0.91; in test [9], -0.0126; in test [10] it was 0.409. Further, the z-score is -0.0598 (inactive) in [2], -0.468 (inactive) in test [3], -0.14 (inactive) in test [4] and -0.101 (inactive) in [5].
